Source: PubChem BioAssay (NCI)
Values joined by “and” are separate entries in the source; they are usually repeats but may differ in a detail not shown here. Equal entries are not always repeated. This is part of a sample that, as a whole, favours compounds with a hit. Of some 83,000 tested, about 20% had one in any assay.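 In brief: 96-well plates, 48 h treatment, single concentration, percent growth endpoint.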 Values without a mark were called inactive. Active and inactive are the calls of the source. Rule for the calls: active = growth percent below 10; inactive = the rest.

The molecules below were run on MDA-MB-468 breast (assay: NCI-60 one-dose screen, 48 h (100 = growth as untreated, 0 = no growth, -100 = all killed)). Settings: 10 µM unless noted.
With `Cc1cc(NCCCCNc2ccnc3cc(Cl)ccc23)nc(Nc2ccc(C(=O)N3CCCC3)cc2)n1` the growth was -26.6% (active).
Work on `Nc1nc2c(c(-c3nc(N)nc4c3CCc3ccccc3-4)n1)CCc1ccccc1-2` yielded a growth of 112%.
`C[PH+](c1nc2ccccc2nc1[PH+](C)C(C)(C)C)C(C)(C)C.C[PH+](c1nc2ccccc2nc1[PH+](C)C(C)(C)C)C(C)(C)C.[Au+].[Cl-]` (stereo not given) was tested, and the growth was -80.7% (active).
`CC(C)(C)[Si](C)(C)OC1[C@@H](O[Si](C)(C)C(C)(C)C)[C@@H](CNC(=O)NC(=O)C(F)(F)F)O[C@H]1n1cnc2c(NC(=O)Nc3ccccc3)ncnc21` (stereo not given in full) was tested, and the growth was 102%.
In the case of `Nc1nc(N)c2cc(Sc3cccc(C(F)(F)F)c3)ccc2n1`, the growth is reported as -4.8% (active).
In the case of `COc1cccc(-c2nc3cc(NC(=O)c4ccc(Cl)c(C#N)c4)ccc3o2)c1`, the growth is reported as -60.3% (active).
`O=C1c2ccccc2OC=C(c2ccccc2)N1CCCCNc1ccc(S(=O)(=O)Nc2ncccn2)cc1` was tested, and the growth was 103%.
For `COC(=O)c1c2c(c(C)[n+]([O-])c1C)C(=O)C(NCc1ccc(Br)cc1)=CC2=O`, the growth was -16.6% (active).
In the case of `COc1cc(-c2nc(SCC(=O)Nc3ccc(C(C)=O)cc3)[nH]c(=O)c2C#N)cc(OC)c1OC`, the growth is reported as -12.8% (active).
For `NC(=O)c1c(NC(=O)c2ccc(C(F)(F)F)cc2Cl)sc2c1CCC(=O)C2`, the growth was -33.8% (active).
With `COc1ccc(C(=O)c2cc(OC)c(OC)c(OC)c2)cc1/C=C/C(=O)c1ccc(O)cc1` the growth was 34.3%.
With `C=C(C)[C@@H]1CCC[C@]2(C(=O)O)CC[C@]3(C)[C@@H](CC[C@@H]4[C@@]5(C)C/C(=C/c6ccncc6)C(=O)C(C)(C)[C@@H]5CC[C@]43C)[C@@H]12` the growth was 16.6%.
`CCOP(C)(=O)/C(Cc1ccc(OC)c(OC)c1)=N\O` (stereo not given) showed a growth of 96.5%.
For `CC(C)(C)c1cc(NC(=O)Nc2ccc(-c3cn4c(n3)sc3cc(OCCN5CCOCC5)ccc34)cc2)no1`, the growth was 12.4% and 30.6%.
Molecule `CN1C(=O)CN2CCc3ccccc3C2c2cc(Cl)ccc21` (stereo not given) has a growth of 115%.
`C#CCOc1cccc(Nc2ncnc3c2ncn3C2CCN(C(=O)CCl)C2)c1` (stereo not given) was tested, and the growth was -65.7% (active).
`C#CCNC(=O)c1cccc2c1cc(C)n2-c1nc2c(c(NCc3ccccc3)n1)CCCC2` was tested, and the growth was -50.9% (active).
`O=S(=O)(NCCCNc1cc(-c2c(-c3cccc(O)c3)nc3sccn23)ccn1)c1cccc(Cl)c1` gave a growth of 37.2%.
With `COc1cc(OC)cc(C(=O)Nc2cc(-c3cccnc3)nc(NCCCN3CCOCC3)n2)c1` the growth was 83.2%.
In the case of `Cc1ccc2c(c1)CC(O)CC1C(=O)N(CCO)CC(=O)N21` (stereo not given), the growth is reported as 96%.
`CCOc1nc(-c2ccccc2)cc2c(O)c(C(=O)NN)[nH]c(=O)c12` was tested, and the growth was 110%.
Work on `CCOC(=O)c1nnn(-c2ccccc2)c1C1=CN(C)CCC1` yielded a growth of 120%.
`Cc1ccc(C2SCC(=O)N2Cc2ccccc2)cc1` (stereo not given) was tested, and the growth was 87.3%.
`Cn1cnc([N+](=O)[O-])c1S(=O)(=O)Oc1ccccc1` was tested, and the growth was 77.4%.
`CCNCCNc1cc(-c2ccc(C#N)cc2)c(C#N)c2nc3ccccc3n12` was tested, and the growth was -14.1% (active).
For `C=CCn1ccc(=O)nc1SC`, the growth was 115%.
For `Cc1c(C(N)=O)sc2c1c(=O)n(Cc1ccccc1)c1nnc(S(=O)(=O)CC(=O)Nc3ccc(Cl)cc3)n21`, the growth was 33.2%.
`CCOC(=O)/C=C1/SC(=Nc2ccc(C#N)cc2)N(Cc2ccco2)C1=O` was tested, and the growth was 27.5%.
Molecule `Cc1ccccc1Nc1n[nH]c(Cc2ccccc2)n1` has a growth of 104%.
Molecule `COc1cc(C2CC(c3cccc(Nc4ccncc4)c3)=NN2c2ccc(Cl)cc2)cc(OC)c1OC` (stereo not given) has a growth of 10.3%.
For `COC(=O)Nc1nc2ccc(C(=O)c3cccc(I)c3)cc2[nH]1`, the growth was 2.93% (active).
`CCN1C(=O)N(CC)C2C1NC(=S)N2/N=C/c1ccc(OC)cc1` (stereo not given) gave a growth of 26.8%.
In the case of `COc1ccc2c(c1)c(-c1nc(-c3c[nH]c4ncccc34)cs1)cn2CCO`, the growth is reported as 1.57% (active).
Work on `Nc1nc(Nc2ccccc2)c2ncn(Cc3cc4c(cc3Br)OCO4)c2n1` yielded a growth of 14.7%.
Work on `COC(=O)/C(CCC=C(C)C)=C1\[C@@H](OC(C)=O)C[C@@]2(C)[C@H]1CC(=O)[C@H]1[C@@]3(C)CCC(N4CCCC4)[C@@H](C)[C@@H]3CC[C@@]12C` (stereo not given in full) yielded a growth of 99.7%.
With `O=C1c2ccc3c4c(ccc(c24)C(=O)N1CCCNCc1ccccc1F)C(=O)N(CCCNCc1ccccc1F)C3=O` the growth was -95.1% (active).
`CC1CCc2c(C(=O)Nc3ncc(Cc4cccc([N+](=O)[O-])c4)s3)csc2C1` (stereo not given) gave a growth of 12.3%.
In the case of `CCNC(=O)Oc1ccc(/C(=C(\C)c2ccccc2)c2ccc(OCCN(CC)CC)cc2)cc1`, the growth is reported as 79.3%.
`Cc1ccc(NC(=O)c2[nH]c(SCCN(C)C)nc2-c2ccc(F)cc2)cc1Nc1ccc2ncn(C)c(=O)c2c1` was tested, and the growth was 92.1%.
With `COc1cc(/C=C/C(=O)c2ccc(C(F)(F)F)cc2)ccc1Oc1nc(NCCO)nc(N2CCOCC2)n1` the growth was 85.6%.
